# Compound activity from PubChem.
# Sampled rows, rich in hits. Any-hit rate of the full collection: about 4.5%.
# 697 NFkB inh: lowers PMA/ionomycin-induced NF-kB signal in 697 B cells | inhibition, % at 4 µM | AID 435022 | 697 B-cell NF-kB luciferase reporter, 16 h | 330,000 tested, 0.33% active; in the data active means inhibition above about 35%
# Mdm2 MdmX PPI: human Mdm2/MdmX binding inhibition; 330,000 tested, 3% active; inhibition, % at 8 µM; AID 485346; O15151+Q00987; SaOS-2 split-luciferase Mdm2/MdmX complementation, luminescence;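 active means inhibition of at least 50% at 8 µM in the primary screen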
# Target sequence (O15151 whole entry, looked up): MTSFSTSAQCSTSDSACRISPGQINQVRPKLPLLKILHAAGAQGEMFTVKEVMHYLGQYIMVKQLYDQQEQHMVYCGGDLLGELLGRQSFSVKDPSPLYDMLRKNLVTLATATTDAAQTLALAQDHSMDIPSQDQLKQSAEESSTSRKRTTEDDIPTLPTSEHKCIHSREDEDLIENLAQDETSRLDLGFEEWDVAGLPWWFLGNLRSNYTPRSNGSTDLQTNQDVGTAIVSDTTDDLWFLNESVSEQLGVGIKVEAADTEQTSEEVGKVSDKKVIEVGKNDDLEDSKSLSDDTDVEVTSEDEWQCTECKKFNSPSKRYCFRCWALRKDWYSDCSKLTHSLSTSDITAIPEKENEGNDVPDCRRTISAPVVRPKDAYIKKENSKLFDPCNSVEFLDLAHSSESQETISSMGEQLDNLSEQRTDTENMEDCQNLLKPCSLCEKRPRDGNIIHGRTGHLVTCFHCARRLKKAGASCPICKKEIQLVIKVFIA
# Target sequence (Q00987 whole entry, looked up): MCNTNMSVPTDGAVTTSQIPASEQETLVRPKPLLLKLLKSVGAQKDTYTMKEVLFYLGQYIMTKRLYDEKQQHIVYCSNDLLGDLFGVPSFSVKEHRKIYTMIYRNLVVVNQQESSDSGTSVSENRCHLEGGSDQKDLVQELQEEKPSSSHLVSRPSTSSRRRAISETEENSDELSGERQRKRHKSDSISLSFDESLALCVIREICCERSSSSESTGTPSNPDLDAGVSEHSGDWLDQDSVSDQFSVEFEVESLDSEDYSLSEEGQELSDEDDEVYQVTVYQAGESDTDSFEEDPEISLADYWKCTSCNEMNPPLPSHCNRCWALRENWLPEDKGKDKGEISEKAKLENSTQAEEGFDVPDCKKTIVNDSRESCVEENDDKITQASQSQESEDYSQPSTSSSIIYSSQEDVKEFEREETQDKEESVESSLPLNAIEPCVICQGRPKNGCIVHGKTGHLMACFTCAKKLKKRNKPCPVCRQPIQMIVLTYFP
# Jurkat NFkB inh: inhibitors of the PMA/ionomycin-induced NF-kB reporter in Jurkat cells. AID 435003. 330,000 tested, 0.53% active. PMA/ionomycin-induced NF-kB luciferase reporter, luminescence. inhibition, % at 4 µM; in the data active means inhibition above about 50%
# CSC inhib: blocks cancer stem cells. 300,000 tested, 1.1% active. inhibition, % at 7.5 µM. cancer stem cell-like cells viability, luminescence. AID 2717; in the data active means inhibition above about 75%; tested in HMLE shEcad cells
# Gli-Sufu antag: blocks Gli-Sufu signaling in a luciferase reporter. Sufu-KO-LIGHT fibroblasts, Gli luciferase reporter luminescence. inhibition, % at 5 µM. AID 588413. 340,000 tested, 0.74% active;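 active means inhibition above about 55%, limit read from the data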;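 further: 0% = DMSO-treated cells and 100% = wells with medium but no cells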
# Beta apoptosis: beta cell apoptosis inhibition. AID 435005. INS-1E cytokine-induced death, ATP luminescence, 48 h; percent of positive-control rescue, neutral wells zero. protection from apoptosis, % (concentration not given with the values). 300,000 tested, 0.8% active;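 active means Every replicate reaches about 75%, or at least half do and their mean reaches it too, limit read from the data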;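 further: 0% = cytokine-treated negative control wells and 100% = positive control rescue; higher means more ATP so stronger rescue from cytokine killing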
# Mdm2 MdmX conf: human Mdm2/MdmX binding inhibition, confirmed; shares compounds with Mdm2 MdmX PPI; luminescent assay; inhibition, % at 8 µM; 10,000 tested, 55% active; AID 489028; in the data active means inhibition above about 40%
# Full FLuc ctr: counter-screen for Mdm2/MdmX inhibitors: full-length luciferase; shares compounds with Mdm2 MdmX PPI; SaOS-2 full-length luciferase counterscreen, luminescence; inhibition, % at 8 µM; 6,200 tested, 77% active; AID 504607;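 active means mean inhibition at 8 µM reaching about 37%, which flags the compound as non-specific, limit read from the data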;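 further: p53-null SaOS-2 cells with luciferase driven by a doxycycline-inducible promoter; compound on cells about two nights before reading with doxycycline added after day one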
# * hit, by the source's call; x = no result shown.
SMILES,697 NFkB inh,Mdm2 MdmX PPI,Jurkat NFkB inh,CSC inhib,Gli-Sufu antag,Beta apoptosis,Mdm2 MdmX conf,Full FLuc ctr
COc1cccc(C(=O)Oc2c(Br)cc(Br)cc2/C=N/NC(=O)c2cc(C)[nH]n2)c1,29.6,59.4*,13.4,56.1,15.1,80.9*,55.4*,20.3
CCN1C(=O)[C@H]2[C@@H](c3ccc(-c4cccc(Cl)c4)c(OC)c3)N3CCCC[C@@]3(C(=O)OC)[C@H]2C1=O,-9.4,59.4*,3.8,x,-6.3,11.8,27.8,x
COc1cccc(CNC(=O)c2cccc(S(=O)(=O)N3CCN(Cc4ccccc4)CC3)c2)c1,x,x,x,x,1.7,x,x,x
OC1(c2ccccc2)c2ccccc2-c2ncccc21 (stereo not given),-3.1,9.5,0.2,-9.6,-6.5,-4.6,x,x
COc1cc2c(cc1OC)CN(C(=O)/C=C/c1ccccc1[N+](=O)[O-])CC2,-13.3,60.6*,45.6,-10.9,2.8,8.3,52.5*,86.3*
CCCCN(CCCC)CCNC(=O)c1cn(CC)c2ccc(S(=O)(=O)N3CCc4ccccc4C3)cc2c1=O,-4.4,71.9*,-5.5,-0.4,44.7,3.5,23.9,x
N#Cc1ccc(S(=O)(=O)N2CCC(C(=O)N3CCN(Cc4ccc5c(c4)OCO5)CC3)CC2)cc1,-6.1,13.2,9.1,3.1,10.1,-2.3,x,x
COc1cccc(/C=N/Nc2nc3ccccc3[nH]2)c1O,-180.0,61.1*,-73.3,67.5,24.0,94.0*,40.2*,60.6*
Oc1ccc(CN2CCC(Cc3ccccc3)CC2)c2cccnc12,-153.8,72.8*,40.2,x,67.0*,x,68.7*,69.4*
Cc1nn(CC(=O)NCCCN2CCC(Cc3ccccc3)CC2)c(=O)c2cc(-c3ccccc3)nn12,-2.4,95.6*,12.4,36.1,-24.4,5.2,68.5*,41.0*
O=c1c2ccccc2sc2ccccc12,x,x,x,x,-13.5,x,x,x
CC(C)(CN1CCNCC1)NS(=O)(=O)c1ccc(Cl)cc1,7.7,61.0*,-8.3,x,6.0,7.8,24.6,x
CCOC(=O)COc1cccc2c(=O)n(CC(=O)N3CCC(C)CC3)ccc12,17.8,18.3,11.3,-3.7,-1.9,-6.2,x,x
O=C(CN1C(=O)NC2(CCCC2)C1=O)OCC(=O)c1cccc(Cl)c1,-9.8,6.7,-7.4,x,1.4,x,x,x
O=C(NCc1ccccc1F)c1ccc2c(c1)OCO2,3.3,-40.3,-12.7,-6.0,-12.2,-1.7,x,x
O=C(/C=C/C(=O)NCc1cccs1)NCc1cccs1,-1.2,62.5*,27.7,-9.4,-8.9,-0.4,3.9,x
COC(=O)c1ccc(-c2nc(O)c(C)s2)cc1,-1.1,-14.2,7.1,-14.1,-8.4,-3.2,x,x
Nc1c(C(=O)O)sc2nc(-c3ccccc3)c3c(c12)CCCC3,-17.1,-6.0,1.4,0.4,-4.5,-4.0,x,x
C=C1CCC[C@]2(C)C[C@H]3OC(=O)C(CNCCN(CC)CC)[C@H]3CC12 (stereo not given in full),-0.9,27.7,-8.6,19.8,2.2,-13.7,x,x
Cc1ccc(Cn2c(C(CO)Nc3nc(-c4ccc(F)cc4)cs3)nc3ccccc32)cc1 (stereo not given),9.1,60.3*,-4.3,54.3,17.9,-3.8,29.1,x
COc1cc(C(=O)NNC(=O)c2cccn2C)cc(OC)c1OC,15.5,-18.3,6.6,-4.3,-8.4,-1.3,x,x
CCOC(=O)c1c(NC(=O)CSc2nnc(-c3c[nH]c4ccccc34)n2CCOC)sc2c1CCCC2,-2.4,42.5,11.9,-6.1,9.9,15.9,x,x
CCN(C(=O)COC(=O)c1c2c(nc3ccccc13)/C(=C/c1ccccc1)CC(C)C2)C1CCS(=O)(=O)C1 (stereo not given),-14.2,52.5*,-12.9,0.7,11.9,-3.2,51.9*,54.8*
O=S(=O)(c1ccc(Cl)cc1)c1cnc2ccccc2n1,7.0,53.1*,6.7,36.6,-1.9,-29.1,17.6,x
Cc1ccc(/C=N/NC(=O)CSc2nc3ccccc3c(=O)n2-c2ccccc2)s1,1.9,27.4,38.6,x,0.0,-0.9,x,x
SMILES,697 NFkB inh,Mdm2 MdmX PPI,Jurkat NFkB inh,CSC inhib,Gli-Sufu antag,Beta apoptosis,Mdm2 MdmX conf,Full FLuc ctr
Cc1cc(O)ccc1Nc1nc2ccccc2nc1Nc1ccc(O)cc1C,2.5,11.2,1.7,19.7,9.9,1.2,x,x
O=c1c2ccccc2nc(/C=C/c2c[nH]c3ccccc23)n1CCO,-47.6,-35.7,-82.0,5.6,-29.6,4.9,x,x
CCCCC[C@@H]1C=C(C(=O)O)[C@H](c2ccc3c(c2)OCO3)N1S(=O)(=O)c1ccc(C)cc1,11.6,11.6,4.7,x,-4.3,x,x,x
Cc1cccc(C(=O)NC(C(=O)Nc2nc(-c3ccccn3)cs2)C(C)C)c1 (stereo not given),-4.0,74.4*,9.1,40.2,15.8,37.9,57.0*,30.7
O=[N+]([O-])c1ccc(S(=O)(=O)CC(CN2CCCCC2)N2CCCCC2)cc1 (stereo not given),-8.7,100.3*,41.1,78.3*,8.5,0.1,94.3*,51.2*
COc1cc(C(=O)OC(C)C(=O)Nc2ccc3c(c2)OCO3)ccc1OCc1c(C)noc1C (stereo not given),-5.6,-12.5,-1.3,15.0,-0.4,x,x,x
O=C(CNC(=O)c1sc2ccccc2c1Cl)OCc1ccccc1,23.2,2.4,-6.1,-5.1,-5.3,-7.6,x,x
CCOc1ccc(C(=O)NC(=S)Nc2ccccn2)cc1[N+](=O)[O-],-34.0,87.9*,-43.7,4.9,-22.5,-3.0,-13.6,x
N=c1n(CC(=O)c2ccc(Br)cc2)c2ccccc2n1Cc1ccccc1,-12.9,96.7*,2.5,33.2,28.4,15.6,75.5*,55.4*
CC(C)OP(=O)(OC(C)C)C1(NS(=O)(=O)c2ccc(Cl)cc2)C=C(Cl)C(=O)C(Cl)=C1,-19.4,4.9,-11.7,12.3,-7.8,2.8,x,x
CN(CC(=O)Nc1ccccc1-c1ccccc1)Cc1ccccc1Cl,5.9,5.9,-0.5,-9.4,13.0,x,x,x
CCOC(=O)c1ccc(NC(=O)NCCc2cnc[nH]2)cc1,-9.9,-1.5,-13.8,-4.8,3.1,x,x,x
CC(C)(O)[C@@H]1[C@@H]2C[C@@]3(CC[C@]4(C)C(CCC5[C@@]6(C)CC[C@H](O)C(C)(C)C6CC[C@]54C)[C@@H]13)C(=O)O2 (stereo not given in full),22.3,7.9,1.4,-0.1,-3.2,-0.8,x,x
COc1ccc(N2CCN(C(=O)c3cn(CC4CCCCC4)nn3)CC2)cc1,-17.7,17.8,-2.3,-4.0,29.9,-3.9,x,x
COc1ccc2nc(C)cc(NCc3cccc(C(F)(F)F)c3)c2c1,-31.0,78.8*,10.5,x,16.7,50.4,59.8*,107.6*
Cc1cc2oc(=O)cc(Cn3ncc(Cl)c(Cl)c3=O)c2cc1Cl,-6.6,96.3*,28.1,79.9*,-4.3,110.0*,97.7*,53.5*
Cc1cc(C)nc(NC(=O)c2c(F)c(F)c(F)c(C(=O)Nc3cc(C)cc(C)n3)c2F)c1,-2.0,83.0*,32.7,44.3,10.9,-59.0,65.0*,17.9
CCN(CC(=O)NCc1cccs1)C(=O)c1ccc(S(=O)(=O)Nc2ccccc2Cl)cc1,16.3,11.6,-6.4,-13.5,4.2,-2.0,x,x
